aSyn 5UTR act: Activators via SNCA 5'UTR binding, MLPCN. alpha-synuclein 5'UTR reporter, activators screen. activity score, % (tested at 7.5 µM), hits read low. 7.1% of 300,000 active. AID 1814; in the data active means activity score below about -60%
Of the large screens only hits and unclear results are named; the others gave an inactive call. Not all results are given here.

CC1CCN(c2ccc(C(=O)NCc3cccs3)cn2)CC1	aSyn 5UTR act -106
O=C(CNC(=O)c1ccccc1Cl)c1ccccc1	aSyn 5UTR act -113
COc1ccc(NC(=S)NNC(=O)c2cccs2)cc1	aSyn 5UTR act -80.6
Nc1ccc(CCc2nc3ccccc3o2)cc1	aSyn 5UTR act -126.0
CC(C)/C=C1\CC/C(=C\c2cccnc2)C1=O	aSyn 5UTR act -62
Cc1ccc(C(=O)Nc2ccc(N3CCN(C)CC3)nc2)cc1	aSyn 5UTR act -63
O=C(Nc1cc2c(cc1Cl)OCCCO2)c1ccc(F)cc1	aSyn 5UTR act -89.8
Cc1cccc(Cn2cc(SCC(=O)Nc3nccs3)c3ccccc32)c1	aSyn 5UTR act -156.1
COc1ccccc1NC(=O)c1c(O)c2ccccc2[nH]c1=O	aSyn 5UTR act -76
CS/C(N)=N/N=C/c1c(O)ccc2ccccc12	aSyn 5UTR act -175.3
O=C(NCCc1ccccc1)c1ccc2c(c1)OCO2	none
COc1cc2c(cc1NC(=O)Nc1ccc(F)cc1)oc1ccccc12	aSyn 5UTR act -94.7
Fc1ccc(C(CCCn2nnc(-c3cccnc3)n2)c2ccc(F)cc2)cc1	aSyn 5UTR act -103
O=C(CCCN1C(=O)/C(=C/c2ccccc2Cl)SC1=S)NNC(=O)c1ccccc1Cl	none
CC(C)CNC(=O)c1coc(=O)c(Br)c1	aSyn 5UTR act -87
COc1ccc(C)cc1Nc1nc(N)c2ccccc2n1	aSyn 5UTR act -102
O=C(Nc1ccc([N+](=O)[O-])cn1)c1ccc2c(c1)OCO2	aSyn 5UTR act -91
Cc1ccc([N+](=O)[O-])cc1N/C=C/C(=O)c1ccco1	aSyn 5UTR act -138
Cc1ccc(/C=N/NC(=O)c2c(C)nc3ccc(Br)cn23)cc1	none
O=C(NC1=NCCS1)c1cccc(Br)c1	aSyn 5UTR act -74.7
COc1cccc(C(=O)Nc2cnn(C(C)C)c2)c1	aSyn 5UTR act -114
COc1cc(/C=N/N2CCN(C3c4ccccc4-c4ccccc43)CC2)ccc1O	aSyn 5UTR act -63.4
COc1ccccc1C(=O)Nc1nc(-c2cccs2)c(NC(C)=O)s1	aSyn 5UTR act -128
CC(C)c1cc2c(c(O)c1O)[C@@]13CCCC(C)(C)C1CC2OC3=O (stereo partly drawn)	aSyn 5UTR act -126
CC1(C)Cc2c(sc(NC(=O)c3ccc(Br)o3)c2C#N)CO1	aSyn 5UTR act -91
COc1cc(/C=N/Nc2nc3ccccc3[nH]2)ccc1O	aSyn 5UTR act -270
COc1cccc(OCc2cc(/C=N/Nc3ccc(C(=O)O)cc3)ccc2OC)c1	aSyn 5UTR act -91.6
CCc1ccc(-c2cn(C3CCCCC3)c(=S)[nH]2)cc1	aSyn 5UTR act -127
Cc1cccc(C(=O)Nc2sc(C)c(-c3ccccc3)c2C#N)c1	aSyn 5UTR act -260
Cc1cc(NC(c2cccnc2)c2ccc3cccnc3c2O)no1 (stereo not drawn)	none
Cc1ccc(NC(=O)CSc2nnc(-c3ccccc3C)o2)cc1C	aSyn 5UTR act -89
Cc1cc(O)ccc1Nc1nc2ccccc2nc1Nc1ccc(O)cc1C	aSyn 5UTR act -106
Cc1cc(C(=O)Nc2ccc(Br)cc2)cs1	aSyn 5UTR act -130.1
O=C(/C=C/c1ccc2c(c1)OCO2)NCc1ccco1	aSyn 5UTR act -68
c1coc(-c2nnc(-c3cccs3)o2)c1	aSyn 5UTR act -98.9
CCc1ccc2oc(C(=O)Nc3cccnc3)c(C)c2c1	aSyn 5UTR act -220
O=C(O)CCCn1c(O)c(C=C2N=c3ccccc3=N2)sc1=S	aSyn 5UTR act -88.9
Cc1cccc(-c2nc(C#N)c(NCC3CCCO3)o2)c1 (stereo not drawn)	aSyn 5UTR act -112
Nc1ccccc1C(=O)N/N=C1\C2CN3CCN(C2)CC1(c1ccccc1)C3	aSyn 5UTR act -92
CN(C(=O)c1cc2sccc2n1C)C1CCCCC1	aSyn 5UTR act -109.6
Cc1c(/C=C/C(=O)c2ccccc2)cnn1C	aSyn 5UTR act -123
COc1nc(C)ccc1-c1noc(-c2ccco2)n1	aSyn 5UTR act -124
O=C(CNC(=O)c1ccccc1F)c1ccccc1	aSyn 5UTR act -93
COc1ccc2c(c1)C(=O)/C(=C/C=C/c1ccccc1)CC2	aSyn 5UTR act -115
COc1ccc(NC(=O)c2cc(C3CC3)on2)c(OC)c1	aSyn 5UTR act -200
Cc1ccc(-c2nc(NCC3CCCO3)sc2C)cc1 (stereo not drawn)	aSyn 5UTR act -93.7
Cc1nnc(Nc2ccc3c(c2)OCO3)c2ccccc12	aSyn 5UTR act -80.3
S=C(Nc1ccccn1)c1ccccn1	aSyn 5UTR act -115
O=C(Nc1ccccc1)N1CCC(c2ccccc2)C1 (stereo not drawn)	aSyn 5UTR act -141
O=C(/C=C/c1ccccc1)C1=C(O)C(=O)N(CCO)C1c1ccccc1[N+](=O)[O-] (stereo not drawn)	aSyn 5UTR act -62.5
Nc1ccccc1C#CC(=O)c1ccccc1	aSyn 5UTR act -90
COc1cccc(OCc2cc(C(=O)NC3CCOCC3)no2)c1	aSyn 5UTR act -139
O=C1/C(=C/c2cccnc2)CC/C1=C\c1cccnc1	aSyn 5UTR act -65
O=C(Nc1ccccc1F)c1coc(=O)c(Br)c1	aSyn 5UTR act -62
CC(C)(C)NC(=S)N/N=C\c1ccc(-c2ccc([N+](=O)[O-])cc2)o1	aSyn 5UTR act -78.9
c1csc(-c2csc(-c3cccs3)n2)c1	aSyn 5UTR act -104
COc1ccc(NC(=S)Nc2ccc(C)c(Cl)c2)cc1OC	aSyn 5UTR act -62
O=C(Nc1ccccc1)[C@@H]1[C@@H]2C(=O)N(c3ccc(F)cc3)C(=O)[C@@H]2[C@H]2C=CC=NN21	aSyn 5UTR act -68
CCN(C(=O)c1cc2cc3ccc(C)cc3nc2o1)c1ccc(OC)cc1	aSyn 5UTR act -306.8
CC(=O)c1cc(C#N)c(SCc2ccccn2)nc1C	aSyn 5UTR act -113.6
Cn1c(/C=N/Nc2nc3ccccc3[nH]2)nc2ccccc21	aSyn 5UTR act -188
CC(=O)N(C)c1ccc(N=NC2C(=O)N(C(N)=S)N=C2C)cc1 (stereo not drawn)	aSyn 5UTR act -93
O=C(Nc1ccc(N2CCCC2)cc1)c1cccc(F)c1	aSyn 5UTR act -203
OCC1CCCN(C(=S)Nc2ccc(Oc3ccccc3)cc2)C1 (stereo not drawn)	aSyn 5UTR act -135
CCn1cnc2sc(C(=O)Oc3cccc(C)c3)c(C)c2c1=O	aSyn 5UTR act -67
COc1ccc(C(C#N)N2N=C(c3ccccc3)CC2c2ccccc2)cc1OC (stereo not drawn)	aSyn 5UTR act -182
COc1ccc(/C=N/Nc2nccnc2Cl)c(OC)c1	aSyn 5UTR act -110.8
CN(C)c1ccc(C(=O)/C=C/c2ccco2)cc1	aSyn 5UTR act -226.3
O=[N+]([O-])c1ccc(O)c(C=Nc2ccc3c(c2)OCO3)c1	aSyn 5UTR act -86
O=C(O)COn1c(-c2ccccc2)nc2ccc([N+](=O)[O-])cc21	aSyn 5UTR act -165
CCCOc1ccc(-c2nnc(-c3ccncc3)o2)cc1	aSyn 5UTR act -80.4
Cc1ccn2c(C(=O)c3ccc(Cl)cc3)cnc2c1	aSyn 5UTR act -81.5
COc1ccc(N=Cc2oc3ccc4ccccc4c3c2O)cc1	aSyn 5UTR act -223.2
COc1ccc(/C=C2\SC(=O)N(CCC(=O)Nc3ccccc3)C2=O)cc1OC	none
O=C(/C=C/c1cccs1)Nc1nc(-c2ccccc2)cs1	aSyn 5UTR act -246
